The source of these data is PubChem BioAssay.

Assay [1] can be described thus: compound effects on lung adenocarcinoma cell viability – A549, calcein-AM fluorescence, 48 h, basal, profiling panel (AID 1162). Note: test concentration not given here. Conditions: higher = more signal.
Assay [2] is described as follows: compound effects on differentiated 3T3-L1 adipocyte viability – cell-based, 3T3-L1 adipocytes, calcein-AM fluorescence, 48 h, basal, profiling panel (AID 1163). Note: test concentration not given here. The conditions noted are these: 3T3-L1 adipocytes viability, higher = more signal.
A short description of assay [3]: compound effects on hepatocellular carcinoma cell viability – HepG2, calcein-AM fluorescence, 48 h, basal, profiling panel (AID 1164). Note: test concentration not given here. Conditions: higher = more signal.
A short description of assay [4]: compound effects on multiple myeloma cell viability – MM1S, calcein-AM fluorescence, 48 h, basal, profiling panel (AID 1165). Note: test concentration not given here. The conditions noted are these: higher = more signal.
Assay [5] is described as follows: calcein-AM signal in unstimulated myeloma cells – cell-based, calcein-AM fluorescence, 48 h, PK04 Diversity Set, profiling panel (AID 1166).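 Note: cells grown under basal conditions without added stimulus; test concentration not given here.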 The conditions noted are these: RPMI8226 myeloma viability, higher = more signal.
The nature of assay [6]: JC-1 mitochondrial signal, unstimulated HepG2 cells – cell-based, JC-1 fluorescence, 24 h, 100 nL compound, profiling panel (AID 1167). Note: test concentration not given here. The conditions noted are these: HepG2 mitochondrial potential, higher = more signal.
Assay [7] in a line: JC-1 mitochondrial signal, unstimulated adipocytes – cell-based, JC-1 fluorescence, 3T3-L1 adipocytes, 24 h, 100 nL compound, profiling panel (AID 1168). Note: test concentration not given here. Conditions: JC-1 mitochondrial fluorescence, higher = more signal, called active from +8 up or from −8 down.
Assay [8] in a line: JC-1 mitochondrial signal, unstimulated myeloma cells – cell-based, JC-1 fluorescence, RPMI8226, 24 h, 100 nL compound, profiling panel (AID 1169). Note: test concentration not given here. Conditions: JC-1 mitochondrial potential fluorescence, higher = more signal.
Assay [9] in a line: JC-1 mitochondrial signal, unstimulated MM1S myeloma – cell-based, JC-1 fluorescence, 24 h, 100 nL compound, profiling panel (AID 1170). Note: test concentration not given here. Conditions: MM1S mitochondrial potential, higher = more signal.
Assay [10] can be described thus: resazurin metabolic signal in A549 cells – cell-based, resazurin fluorescence, 24 h, PK04 Diversity Set, profiling panel (AID 1171). Note: test concentration not given here. Conditions: A549 viability, higher = more signal, called active from +8 up or from −8 down. Background: Resazurin is reduced to fluorescent resorufin, in cell work by metabolically active cells.
Assay [11] in a line: resazurin metabolic signal in HepG2 cells – cell-based, resazurin fluorescence, 24 h, PK04 Diversity Set, profiling panel (AID 1172). Note: test concentration not given here. Conditions: HepG2 viability, higher = more signal.
Assay [12] is described as follows: budding yeast growth changes without added modifier – OD600, strain BY4716, 24 h, basal condition, primary screen (AID 1173). The conditions noted are these: S. cerevisiae BY4716 growth, OD600, 24 h; higher = more signal, called active from +8 up or from −8 down.
Assay [13] in a line: viability profiling in MM1S myeloma cells – cell-based, resazurin fluorescence, basal, 24 h, PK04 Diversity Set, profiling panel (AID 1174). Note: test concentration not given here. The conditions noted are these: higher = more signal, called active from +8 up or from −8 down.
Assay [14] has as its target Dihydroorotate dehydrogenase (quinone), mitochondrial (Plasmodium falciparum (isolate 3D7)) (UniProt Q08210). Description: inhibition of P. falciparum DHODH – biochemical, C-terminal His tag, absorbance 600 nm, primary screen (AID 1175).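 Note: recombinant parasite enzyme with a five histidine tag at its C terminus; test concentration not given here.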 The conditions noted are these: PfDHODH enzyme, DCIP absorbance 600 nm; higher = more signal, called active from +8 up or from −8 down.

A short description of assay [15]: inhibition of PAO1 biofilm formation – strain PAO1, LB-PBS medium, absorbance 600 nm, primary screen (AID 1176). Note: test concentration not given here. Conditions: P. aeruginosa PAO1 growth/biofilm, A600, 12 h; higher = more signal.
The nature of assay [16]: growth modulation of vineyard yeast isolate – strain RM11-1a, OD600, basal, 24 h, primary screen (AID 1177).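 Note: cultures grown under basal conditions with no added stressor; test concentration not given here.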 The conditions noted are these: S. cerevisiae RM11-1a growth, OD600, 24 h; higher = more signal, called active from +8 up or from −8 down.
Assay [17] in a line: growth of efflux-deficient E. coli DRC39 – strain DRC39, OD650, 24 h, E. coli filamentation inducers, primary screen (AID 1178).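 Note: growth measured as culture turbidity by optical density at 650 nm; test concentration not given here.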 The conditions noted are these: E. coli DRC39 acrAB, higher = more signal, called active from +8 up or from −8 down.
Assay [18] is described as follows: growth of efflux-deficient E. coli DRC39 – strain DRC39, OD650, 48 h, E. coli filamentation inducers, primary screen (AID 1179).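 Note: screen aims at cell division blockers that make cells filament.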 The conditions noted are these: E. coli DRC39 delta-acrAB growth, higher = more signal, called active from +8 up or from −8 down.
Assay [19] in a line: viability profiling in RPMI8226 myeloma cells – cell-based, resazurin fluorescence, basal, 24 h, PK04 Diversity Set, profiling panel (AID 1180).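 Note: RPMI8826 multiple myeloma cell line at 5000 cells per well; test concentration not given here.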 Conditions: higher = more signal.
The target in assay [20] is E3 ubiquitin-protein ligase XIAP (Homo sapiens) (UniProt P98170). Description: small molecules binding XIAP protein – biophysical, small-molecule microarray, fluorescence 635 nm, primary screen (AID 1181).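 Note: score merges 667 nm emission and signal to noise over triplicate slides.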 Conditions: higher = more signal.
Chain of E3 ubiquitin-protein ligase XIAP (Homo sapiens) (P98170 whole entry, looked up): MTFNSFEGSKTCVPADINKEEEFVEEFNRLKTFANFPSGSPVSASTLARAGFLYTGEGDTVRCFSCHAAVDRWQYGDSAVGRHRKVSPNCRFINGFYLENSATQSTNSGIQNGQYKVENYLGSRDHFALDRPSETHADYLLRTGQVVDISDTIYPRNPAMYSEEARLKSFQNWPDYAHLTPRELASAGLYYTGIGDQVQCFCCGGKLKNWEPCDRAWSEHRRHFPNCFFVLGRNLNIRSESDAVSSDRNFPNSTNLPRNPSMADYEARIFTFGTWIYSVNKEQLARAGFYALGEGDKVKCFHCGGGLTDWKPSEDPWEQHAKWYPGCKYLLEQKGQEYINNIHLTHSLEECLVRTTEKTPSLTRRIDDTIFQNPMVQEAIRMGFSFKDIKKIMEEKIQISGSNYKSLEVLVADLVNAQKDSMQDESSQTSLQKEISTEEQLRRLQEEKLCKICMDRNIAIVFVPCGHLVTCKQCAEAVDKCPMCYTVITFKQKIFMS

Active and inactive are the calls of the source. Unless noted, the rule behind the calls is not given here.

Chain of Dihydroorotate dehydrogenase (quinone), mitochondrial (Plasmodium falciparum (isolate 3D7)) (Q08210 whole entry, looked up): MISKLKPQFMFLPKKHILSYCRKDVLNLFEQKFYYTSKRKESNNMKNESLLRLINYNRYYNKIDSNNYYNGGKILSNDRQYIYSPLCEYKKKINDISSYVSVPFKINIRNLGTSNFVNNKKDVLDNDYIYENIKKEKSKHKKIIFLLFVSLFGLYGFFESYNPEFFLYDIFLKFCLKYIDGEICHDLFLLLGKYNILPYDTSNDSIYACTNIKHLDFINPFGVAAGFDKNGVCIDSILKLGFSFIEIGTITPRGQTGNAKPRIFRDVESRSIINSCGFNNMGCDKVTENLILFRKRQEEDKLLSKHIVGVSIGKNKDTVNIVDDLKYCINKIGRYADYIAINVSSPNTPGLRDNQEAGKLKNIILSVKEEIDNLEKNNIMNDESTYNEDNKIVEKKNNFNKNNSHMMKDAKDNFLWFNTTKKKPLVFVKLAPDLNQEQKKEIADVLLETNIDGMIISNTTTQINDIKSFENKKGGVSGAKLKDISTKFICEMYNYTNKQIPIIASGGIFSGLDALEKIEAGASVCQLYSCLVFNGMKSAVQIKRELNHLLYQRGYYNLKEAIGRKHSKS

In the case of `COc1ccccc1CN1C(=O)c2ccccc2[C@@]2(Cc3ccccc3N(CC(C)C)C2=O)[C@@H]1c1ccc(CO)cc1`, the z-score in assay [1] is 0.211; in [2], 0.444; in [3] it was -0.385; in [4], -0.481; in [5], -0.0712; in [6], -0.204. In addition, the z-score in assay [7] was 0.211 (inactive); in assay [8], -0.887; in assay [9] it was -0.0409; in [10], -1.03 (inactive); in assay [11], -0.593; in assay [12], 0.0849 (inactive). For the same molecule, the z-score in assay [13] was -0.681 (inactive); in [15], 0.332 (inactive); in assay [16] it was -1.04 (inactive); in [17] it was -0.169 (inactive); in assay [18], -0.0353 (inactive); in assay [19], -0.564. Also, the results for the composite z-score in [14] and in assay [20] were -0.359 (inactive) and 0.0957, respectively.
Take `COC(=O)[C@@]1(Cc2ccc(F)cc2)[C@H]2c3cc(C(=O)N4CCCC4)n(CCCNc4ncc(C(F)(F)F)cc4Cl)c3C[C@H]2CN1C(=O)c1ccccc1`: the z-score in assay [1] is -0.386; in assay [2] it was -0.68; in [3], 0.0224; in [4], -1.48; in [5], -1.13; in [6], 1.12. Further, the z-score in assay [7] is -1.8 (inactive); in [8], -0.501; in assay [9], -1.2; in assay [10], -0.733 (inactive); in assay [11], -0.461; in assay [12] it was 2.05 (inactive). In addition, the z-score is -2.38 (inactive) in assay [13]; 1.03 (inactive) in [15]; 1.65 (inactive) in assay [16]; -0.645 (inactive) in [17]; -0.681 (inactive) in assay [18]; -2.34 in assay [19]. Moreover, the composite z-score in [14] is 0.308 (inactive); in assay [20], 0.426.
With `CCCc1cc2c(n1Cc1cc(F)cc(F)c1)C(C)C1CN(C(=O)c3ccccc3)C(C)(C(=O)OC)C21` (stereo not given), the z-score is -0.679 in assay [1]; 0.149 in assay [2]; -0.237 in [3]; -1.7 in assay [4]; -4.39 in assay [5]; 2.5 in [6]. Moreover, the z-score is -1.98 (inactive) in [7]; -0.904 in assay [8]; -1.79 in assay [9]; -0.675 (inactive) in [10]; -1.27 in [11]; 0.615 (inactive) in assay [12]. Moreover, the z-score in [13] is -1.65 (inactive); in [15] it was 0.992 (inactive); in assay [16] it was 0.223 (inactive); in assay [17], -0.522 (inactive); in assay [18] it was -0.152 (inactive); in [19] it was -1. For the same molecule, the composite z-score in [14] is 0.249 (inactive); in assay [20] it was 0.0702.
For `C=C(CCCC)/C(=C/C[C@@H](OC(=O)c1ccncc1)c1ccc(OCCO)cc1)c1cc(C(=O)OC)ccc1OC`, the z-score in [1] was 0.941; in [2] it was -0.18; in assay [3], 1.86; in assay [4], -0.61; in assay [5], -0.385; in assay [6] it was 2.46. Also, the z-score in assay [7] was -0.451 (inactive); in assay [8] it was -0.728; in [9], -0.969; in assay [10] it was 0.998 (inactive); in [11], 0.691; in [12] it was 1.1 (inactive). The z-score is 0.234 (inactive) in assay [13]; -0.39 (inactive) in assay [15]; 0.826 (inactive) in assay [16]; 0.885 (inactive) in assay [17]; 0.868 (inactive) in [18]; 0.572 in [19]. Further, the values for the composite z-score in assay [14] and in [20] were -0.265 (inactive) and -0.141, respectively.
For the molecule `COc1ccc(C(O)C2C=CC3C(=O)N(Cc4ccccc4)C(=O)C3N2n2cnnc2)cc1OCc1ccccc1` (stereo not given), the z-score in [1] is 0.187; in assay [2], 0.534; in assay [3] it was -0.345; in assay [4] it was 0.195; in assay [5], -1.79; in assay [6], -0.323. For the same molecule, the z-score in assay [7] was -1.06 (inactive); in [8] it was 0.593; in [9], -0.882; in assay [10], 0.18 (inactive); in assay [11], -0.299; in assay [12] it was 0.278 (inactive). Further, the z-score in assay [13] was 0.708 (inactive); in assay [15], 1.13 (inactive); in assay [16], -0.271 (inactive); in assay [17], 1.31 (inactive); in assay [18], -0.48 (inactive); in [19], 0.329. Besides, the composite z-score in assay [14] was -0.265 (inactive); in assay [20], 0.035.
For the molecule `CCOC(=O)C1=CC[C@@H](c2ccccc2)N(S(=O)(=O)c2ccc(C)cc2)[C@H]1c1ccccc1C`, the z-score in assay [1] is -1.42; in assay [2], 0.068; in [3], -0.0628; in assay [4], -0.247; in assay [5], -0.734; in assay [6], 2.59. The z-score was -0.134 (inactive) in [7]; -0.275 in assay [8]; -0.271 in assay [9]; 2.32 (inactive) in [10]; 1.81 in assay [11]; 0.786 (inactive) in assay [12]. Besides, the z-score in assay [13] was 0.336 (inactive); in assay [15], -0.377 (inactive); in [16], -0.59 (inactive); in assay [17] it was -0.502 (inactive); in assay [18], 0.3 (inactive); in [19], 0.686. Moreover, the composite z-score is -0.494 (inactive) in assay [14] and -0.0239 in [20].
Regarding `CC(C)=CCCC(C)=CC(O)C1C=CC2C(=O)N(C)C(=O)C2N1Nc1ccccc1` (stereo not given), the z-score is -1.81 in assay [1]; -1.39 in assay [2]; -1.35 in assay [3]; -2.56 in [4]; -4.09 in assay [5]; -2.66 in assay [6]. For the same molecule, the z-score in assay [7] was 1.29 (inactive); in assay [8], -0.934; in assay [9], -1.34; in assay [10], 0.597 (inactive); in assay [11] it was -1.34; in [12], -4.94 (inactive). Moreover, the z-score in [13] is -1.37 (inactive); in assay [15] it was 1.51 (inactive); in assay [16], 0.938 (inactive); in assay [17] it was -0.261 (inactive); in assay [18], 0.0052 (inactive); in assay [19], -2.03. Further, the composite z-score was 0.0684 (inactive) in assay [14] and 0.123 in [20].
Consider `CCCCCCc1nc(-c2cc(C)c(OC)c(C)c2)cc2c1[Si](C(C)C)(C(C)C)OC2`, for which the z-score in [1] was -0.194; in assay [2] it was 1.29; in assay [3], 0.117; in assay [4], -1.12; in [5], -1.11; in [6] it was -0.48. Moreover, the z-score in assay [7] is -0.385 (inactive); in assay [8] it was -0.547; in assay [9], -0.288; in assay [10] it was 1.1 (inactive); in assay [11], -0.206; in [12], -1.09 (inactive). Moreover, the z-score in [13] is 0.401 (inactive); in [15] it was -0.747 (inactive); in [16], -0.493 (inactive); in assay [17] it was 0.615 (inactive); in assay [18], 0.641 (inactive); in [19], -0.11. Also, the composite z-score in assay [14] is -3.17 (inactive); in assay [20] it was 0.0537.
As to `COc1ccc(CCNC(=O)[C@@H]2c3ccccc3C(=O)N(Cc3ccccc3Cl)[C@H]2c2ccc(CO)cc2)cc1`, the z-score was 1.37 in assay [1]; 0.789 in assay [2]; 0.332 in assay [3]; -0.897 in assay [4]; -0.474 in [5]; 1.64 in assay [6]. In addition, the z-score in [7] is 0.716 (inactive); in assay [8] it was -0.0929; in [9], 1.42; in [10], 1.22 (inactive); in [11], 0.891; in [12], -0.541 (inactive). Further, the z-score in assay [13] was 0.258 (inactive); in [15], 0.416 (inactive); in assay [16] it was 0.394 (inactive); in assay [17], -0.258 (inactive); in assay [18], -0.457 (inactive); in [19], 0.883. The composite z-score is 0.0856 (inactive) in assay [14] and -0.102 in assay [20].
